This note sets out measurements from PubChem BioAssay (NCATS).

The term viability denotes a read-out of living cells in per cent, often relative to untreated cells.

Values joined by “and” are separate entries in the source; they are usually repeats but may differ in a detail not shown here. Equal values may be shown once. Inconclusive results are not listed. Values without a mark were called inactive. Active and inactive are the calls of the source. Unless noted, calls follow the shape of the dose curve; as a rule, active = well fitted curve in the direction sought with a large enough effect; inconclusive = small, poorly fitted or top-dose-only effect, or another doubt; inactive = no such curve, though single readings can be large; an effect the other way counts as inactive or inconclusive. Positions of bridges follow the written chain, without caps; N, C: chain ends. Non-standard residues stand in square brackets, D forms with d. Residues, ends and D or L forms follow the SMILES beside them. *: point of attachment. X1 = CCC(C)C(N)C1=NC(C(=O)*)CS1; dOrn = NCCC[C@@H](N)C(=O)O

Assay [1] concerns the target Cellular tumor antigen p53 (Homo sapiens) (UniProt P04637). Description: Primary qHTS for small molecule compounds that upregulate eGFP-tagged delta133p53alpha (in N-terminal) cells. (AID 2060322). Also: nearly all actives have a fitted effect of over 75% in size. Also: potency is read from the fitted curve at half-maximal effect.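 As to activation: series mostly up to about 56 µM; 0% = DMSO vehicle and 100% = reference activator.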 As to conditions: NCI-H358 eGFP-delta133p53alpha fluorescence, 24 h; activation: stronger effect = higher value. In a few lines:
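NCI-H358 cells pre-induced 24 h with 10 ng/ml doxycycline to express N-terminal eGFP-delta133p53alpha, then dosed 24 h at 37C without doxycycline; fixed, Hoechst-stained, GFP intensity by laser scanning cytometry, normalized to DMSO (0%) and 57.5 uM 5-azacytidine (100%).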
(In general: qHTS replaces the single test concentration by a dilution series.)

Assay [2] addresses Aldehyde dehydrogenase, mitochondrial (Homo sapiens) (UniProt P05091). Nature of the assay: qHTS for Inhibitors of the Aldehyde Dehydrogenase Family (ALDH2) Confirmatory screens (AID 2061303; active = well fitted inhibition curve with a large enough effect; title and protocol of this record describe different tests; also: nearly all actives have a fitted effect of over 45% in size; also: potency is read from the fitted curve at half-maximal effect).
The nature of assay [3]: qHTS for Inhibitors of the Aldehyde Dehydrogenase Family (ALDH1A2, ALDH1A3, ALDH2, ALDH3A1) (AID 2061307). Also: nearly all actives have a fitted effect of over 50% in size.
Assay [4] has as its target Retinaldehyde dehydrogenase 3 (Homo sapiens) (UniProt P47895). Description: qHTS for Inhibitors of the Aldehyde Dehydrogenase Family (ALDH1A3) Confirmatory screens (AID 2061311). Also: nearly all actives have a fitted effect of over 60% in size. Also: potency is read from the fitted curve at half-maximal effect.
The target in assay [5] is Aldehyde dehydrogenase 1A1 (Homo sapiens) (UniProt P00352). Description: qHTS for Inhibitors of the Aldehyde Dehydrogenase Family (ALDH1A1) Confirmatory screens (AID 2061316). Also: nearly all actives have a fitted effect of over 65% in size. Also: potency is read from the fitted curve at half-maximal effect.
The target in assay [6] is Retinaldehyde dehydrogenase 3 (Homo sapiens) (UniProt P47895). Nature of the assay: qHTS for Inhibitors of the Aldehyde Dehydrogenase Family (ALDH1A3) Validation screen (AID 2061312). Also: nearly all actives have a fitted effect of over 45% in size. Also: potency is read from the fitted curve at half-maximal effect.
For assay [7] the target is unchanged. Nature of the assay: qHTS for Inhibitors of the Aldehyde Dehydrogenase Family (ALDH1A3) Primary screen (AID 2061315). Also: potency is read from the fitted curve at half-maximal effect.
For assay [8], the target named is Aldehyde dehydrogenase, mitochondrial (Homo sapiens) (UniProt P05091). Description: qHTS for Inhibitors of the Aldehyde Dehydrogenase Family (ALDH2) Primary screen (AID 2061308).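 Also: plate controls were vehicle for no effect and reference inhibitor for full effect; nearly all actives have a fitted effect of over 55% in size.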
Assay [9] has as its target Retinal dehydrogenase 2 (Homo sapiens) (UniProt O94788). Description: qHTS for Inhibitors of the Aldehyde Dehydrogenase Family (ALDH1A2) Confirmation screens (AID 2061314). Also: nearly all actives have a fitted effect of over 65% in size. Also: potency is read from the fitted curve at half-maximal effect.
Assay [10] can be described thus: BET inhibitor-based combinations targeting novel dependencies in MECOM-rearranged (r) AML: SET-2 cell line (AID 2202231).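 Also: plate controls were DMSO treated cells for no effect and wells without cells for full effect; nearly all actives have a fitted effect of over 35% in size.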 As to conditions: SET-2 AML cells viability, CellTiter-Glo luminescence, 48 h; viability: stronger effect = lower value, series mostly up to about 46 µM. In a few lines:
(§1)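 A 48 hr incubation preceded viability reading by CellTiter-Glo, with 15 min room-temperature development. Dose series had 11 points; normalization used DMSO and empty wells; AUC was computed and mean-centered per line as Z-AUC.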

A short description of assay [11]: BET inhibitor-based combinations targeting novel dependencies in MECOM-rearranged (r) AML: OCI-AML3 cell line (AID 2202232).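 Also: series mostly up to about 46 µM; plate controls were DMSO vehicle wells for no effect and wells without cells for full effect; nearly all actives have a fitted effect of over 35% in size.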 As to conditions: Potency: OCI-AML3 viability. In a few lines:
as §1

Assay [12] is described as follows: BET inhibitor-based combinations targeting novel dependencies in MECOM-rearranged (r) AML: MV-4-11 cell line (AID 2202233).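 Also: plate controls were DMSO for no effect and blank wells for full effect; nearly all actives have a fitted effect of over 45% in size.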 In a few lines: (§2)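 Each compound is tested in an 11-point concentration series against 500 seeded cells/well for 48 hr. The luminescent viability signal is normalized to DMSO and blank wells, then reduced to AUC and a cell-line-centred Z-AUC.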

Assay [13] is described as follows: BET inhibitor-based combinations targeting novel dependencies in MECOM-rearranged (r) AML: HNT-34 cell line (AID 2202234).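 Also: plate controls were vehicle wells for no effect and cell-free wells for full effect; nearly all actives have a fitted effect of over 35% in size.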 In a few lines:
as §2

A short description of assay [14]: BET inhibitor-based combinations targeting novel dependencies in MECOM-rearranged (r) AML: UCSD-AML1 cell line (AID 2202235).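 Also: series mostly up to about 46 µM; plate controls were DMSO vehicle wells for no effect and blank wells for full effect; nearly all actives have a fitted effect of over 40% in size.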 The procedure, abridged:
as §2

The nature of assay [15]: BET inhibitor-based combinations targeting novel dependencies in MECOM-rearranged (r) AML: AML-194 cell line (AID 2202237;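 also: plate controls were vehicle wells for no effect and wells without cells for full effect; nearly all actives have a fitted effect of over 40% in size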). The procedure, abridged:
as §1

Sequence of Cellular tumor antigen p53 (Homo sapiens) (P04637 whole entry, looked up): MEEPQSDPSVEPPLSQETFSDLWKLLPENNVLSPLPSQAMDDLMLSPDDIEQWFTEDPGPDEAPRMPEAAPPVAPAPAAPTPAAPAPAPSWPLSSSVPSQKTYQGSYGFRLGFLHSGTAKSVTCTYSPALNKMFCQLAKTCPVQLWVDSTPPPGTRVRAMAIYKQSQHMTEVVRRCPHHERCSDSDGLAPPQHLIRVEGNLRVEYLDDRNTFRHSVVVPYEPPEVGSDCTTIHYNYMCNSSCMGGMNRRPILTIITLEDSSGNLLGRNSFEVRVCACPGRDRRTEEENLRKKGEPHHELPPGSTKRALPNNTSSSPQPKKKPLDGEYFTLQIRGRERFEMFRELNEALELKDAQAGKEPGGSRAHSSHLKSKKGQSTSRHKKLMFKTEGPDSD

With `O=C1CC(c2ccc([N+](=O)[O-])cc2)=NN1c1ccccc1`, the activation in [1] was -8.93%. The Potency entry in assay [2], in assay [3] and in assay [5] was “inactive” throughout. Further, the Potency in assay [4] was 11.3 µM (active).

For `CCCN1CCC=C(c2cc(-c3ccc(C)cc3)no2)C1`, the activation in [1] was 2.86%. Also, the Potency result in assay [2], in assay [3], in [7] and in assay [5] was “inactive” throughout. Moreover, in assay [6], the Potency was 25.1 µM (active).

In the case of `O=C(O)c1cn(C2CC2)c2cc(N3C[C@@H]4C[C@H]3CN4)c(F)cc2c1=O`, in assay [1], the activation is 11.7%. Further, the Potency entry in assay [2], in assay [8], in assay [4], in assay [9] and in assay [7] was “inactive” each time. Besides, the Potency in assay [5] is 31.8 µM (active).

For `CC(=O)Nc1sc2c(c1-c1nc3ccccc3s1)CNC2`, the Potency in assay [1] was 26.9 µM (active); in [2], 11.3 µM (active); in [3], 7.12 µM (active); in assay [5], 6.34 µM (active). Moreover, the Potency entry in assay [7] was “inactive”.

As to `CC1(NC(=O)c2ccc(C#Cc3cccc(F)c3)cn2)COC1`, in [1], the activation was -11.9%. Moreover, the Potency result in assay [2], in assay [8], in [4], in assay [6], in assay [9] and in assay [7] was “inactive” throughout. Besides, the Potency result in assay [5] is “inactive”.

For the compound `CCOC(=O)c1cccc(CNc2ccc(N(C)C(=O)Nc3ccccc3)cc2)c1`, the activation in [1] was -12.9%. Besides, the Potency result in [2], in [3], in assay [4], in assay [9] and in assay [5] was “inactive” each time.

As to `CC(C)(C)Nc1nc(Nc2ccc(C(N)=O)cc2)cc(N)c1C#N`, the activation in assay [1] is 11%. Moreover, the Potency in assay [2] is 7.08 µM (active); in assay [4], 15.8 µM (active); in [9], 3.57 µM (active); in [5] it was 14.2 µM (active). Moreover, the Potency result in [8], in assay [6] and in [7] was “inactive” each time.

For the compound `Fc1ccc(N2CCN(CCC3OCCc4ccccc43)CC2)cc1` (stereo not given), the activation in [1] is -6.21%. Also, the Potency entry in assay [2], in [3] and in [5] was “inactive” throughout.

For the compound `CN(C)c1ccc2c(c1)OC(N)=C(C#N)C2c1cccc(C(F)(F)F)c1` (stereo not given), in assay [1], the Potency is 0.953 µM (active). Besides, the Potency result in assay [2], in [3] and in assay [5] was “inactive” each time.

With `Cc1csc2c(N[C@@H](C)CN3CCN(S(=O)(=O)c4ccc(Cl)c(Cl)c4)CC3)ncnc12`, the activation in assay [1] is -2.86%. Besides, the Potency was 12.6 µM (active) in assay [2]; 708 nM (active) and 224 nM (active) in assay [3]; 8.96 µM (active) in assay [5]. Moreover, the Potency entry in assay [7] was “inactive”.

With `Cc1nnc(-c2sc(NC(=O)[C@H](C(C)C)n3c(=O)[nH]c4ccccc4c3=O)nc2C)o1`, the activation in assay [1] was -7.64%. For the same compound, the Potency entry in assay [2], in [3], in [4], in [9], in assay [7] and in [5] was “inactive” in each case.

Take `CO/N=C(/C(=O)N[C@@H]1C(=O)N2C(C(=O)O)=C(Cn3ccc(=N)n3CCO)CS[C@H]12)c1csc(N)n1`: the activation in [1] is 2.39%. For the same compound, the Potency result in [2], in [3], in assay [6], in [9] and in [7] was “inactive” in each case.

In the case of `CCCN(CCN1CCN(c2ccccc2OC)CC1)C1CCc2ncsc2C1` (stereo not given), the activation in assay [1] was -3.57%. For the same compound, the Potency entry in assay [2], in assay [3], in assay [4], in [9] and in assay [5] was “inactive” throughout.

As to `COc1ccc2c(c1O)OC[C@H]1c3ccc(O)cc3O[C@@H]21`, the activation in assay [1] was -14.5%. The Potency entry in assay [2] and in assay [8] was “inactive” in each case. For the same compound, the Potency in [4] is 22.5 µM (active).

For the compound `Clc1ncoc1-c1c[nH]c2ccccc12`, the activation in assay [1] is 11.5%. Moreover, the Potency entry in assay [2], in [8], in assay [4], in assay [9] and in [7] was “inactive” in each case.

As to `Cn1cc(Nc2cnccc2C(=O)O)c2cccnc21`, in [1], the activation was 4.33%. Moreover, the Potency result in assay [2], in assay [8], in assay [4], in [9] and in assay [7] was “inactive” throughout.

On to `CCC(C)C(N)C1=NC(C(=O)N[C@@H](CC(C)C)C(=O)N[C@H](CCC(=O)O)C(=O)N[C@H](C(=O)N[C@H]2CCCCNC(=O)[C@H](CC(N)=O)NC(=O)[C@@H](CC(=O)O)NC(=O)[C@H](Cc3cnc[nH]3)NC(=O)[C@@H](Cc3ccccc3)NC(=O)[C@H]([C@@H](C)CC)NC(=O)[C@@H](CCCN)NC2=O)[C@@H](C)CC)CS1` (stereo not given in full) (X1-L[dE]IK[dOrn]I[dF]H[dD]N; lactam 4-C), for which, in [1], the activation is -3.34% and -0.955%. Further, the figures for the Potency in [2], in assay [9] and in [5] were 12.7 µM (active), 11.3 µM (active) and 4 µM (active), respectively. Besides, the Potency entry in [8], in assay [4], in [6], in assay [7], in [11] and in assay [12] was “inactive” in each case. Besides, the Potency result in [13], in [14] and in [15] was “inactive” throughout. For the same compound, the viability in [10] is 117%.

Turning to `CN(C)C(=O)Nc1cc(-c2ccccc2)ccc1N(C)C`, the activation in [1] was -13.7%. The Potency entry in [2] and in assay [3] was “inactive” in each case. The Potency in [7] is 28.2 µM (active).

For the compound `Cn1cnc(-c2nccc3c(=O)[nH]c(OCCCC(F)(F)F)nc23)c1`, the activation in [1] is -13.4%. For the same compound, the Potency result in assay [2], in [3], in [9], in assay [7] and in [5] was “inactive” in each case.

Consider `CC(=O)NC(C)c1cnc(-c2cnc(Oc3ccc(OC(C)C)cc3)s2)s1` (stereo not given), for which the activation in assay [1] is -20%. The Potency result in [2], in [8], in [4], in assay [6], in [9] and in assay [7] was “inactive” in each case.

As for `COc1ccc(NC(=O)c2ccc(-c3ccc(C(N)=O)cc3C)cc2)cc1N1CCN(C)CC1`, the activation in [1] was 1.43%. Besides, the Potency entry in assay [2], in [8], in assay [4], in assay [6], in assay [7] and in assay [5] was “inactive” in each case.

As to `Cc1cccc(C)c1OCC(N)C(C)C` (stereo not given), in assay [1], the activation is -8.7%. Besides, the Potency entry in assay [2], in assay [3] and in [9] was “inactive” in each case.
